Compounds with a hit are over-represented: about 12% of the library has one in this group of screens.
G9a inh: qHTS Assay for Inhibitors of Histone Lysine Methyltransferase G9a; AID 504332, 2011; G9a H3K9 monomethylation, AlphaScreen, 2 h; 8.8% of 350,000 active; Potency, µM (top dose mostly 102 µM), actives largely listed as inhibitors; Histone-lysine N-methyltransferase EHMT2 (Homo sapiens), Q96KQ7; note: nearly all actives have a fitted effect of over 75% in size
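Using a bead-based AlphaScreen, monomethylated H3K9 product from 2 h room-temperature reactions (G9a 20 nM, peptide 500 nM, SAM 20 uM) was detected with 0.5 ug/mL rabbit anti-H3K9me1 antibody.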
JMJD2A Tudor: qHTS Assay for Inhibitors of JMJD2A-Tudor Domain. AlphaScreen JMJD2A-Tudor / H3K4me3 peptide binding. Potency, µM (doses to about 114 µM), most hits filed as inhibitors. 4.4% of 390,000 active; note: nearly all actives have a fitted effect of over 50% in size
PLK1 PBD inh: qHTS for Inhibitors of PLK1-PDB (polo-like kinase 1 - polo-box domain): Primary Screen. Potency, µM, hits mostly inhibitors. 2.8% of 360,000 active. Plk1 PBD binding of FITC phosphopeptide, fluorescence polarization. AID 720504, 2013. Serine/threonine-protein kinase PLK1 (Homo sapiens), P53350; note: series mostly up to about 57 µM; nearly all actives have a fitted effect of over 65% in size
HP1b binding inh: HTS for Inhibitors of HP1-beta Chromodomain Interactions with Methylated Histone Tails; Chromobox protein homolog 1 (Homo sapiens), P83916; AlphaScreen HP1-beta / biotin-H3K9me3 peptide binding; Potency, µM (titrated, usually from 114 µM), actives largely listed as inhibitors; 0.56% of 390,000 active; note: nearly all actives have a fitted effect of over 70% in size
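AlphaScreen: HP1-beta (50 nM) preformed 30 min with biotin-H3(1-18)K9me3 peptide (50 nM) in PBS pH 7.4, 0.01% Tween-20. Compound added for 30 min at RT, then streptavidin donor/nickel chelate acceptor beads (10 ug/mL) for 30 min.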
BAZ2B block: qHTS Assay for Inhibitors of BAZ2B; Bromodomain adjacent to zinc finger domain protein 2B (Homo sapiens), Q9UIF8; AlphaScreen BAZ2B-H3K14Ac peptide displacement; Potency, µM (top dose mostly 114 µM), usual class: inhibitors; 4.4% of 360,000 active; note: nearly all actives have a fitted effect of over 60% in size
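Complex of BAZ2B and biotin-H3K14Ac (50 nM apiece) forms over 30 min at RT, then faces library compounds up to 110 uM for another 30 min; AlphaScreen beads added, 20 min dark incubation, luminescence read.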
Sfp inh: qHTS Assay for Inhibitors of Bacillus subtilis Sfp phosphopantetheinyl transferase (PPTase); 4'-phosphopantetheinyl transferase ffp (Bacillus subtilis), Q9F4F7; AID 1490, 2009; 3.5% of 310,000 active; Potency, µM, hits mostly inhibitors; Biochemical Sfp PPTase activity, qHTS;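 note: the enzyme is Sfp with the accession as filed and its product quenches rhodamine fluorescence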
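Fluorescence-quenching assay with 15 nM Sfp, 5 uM rhodamine-CoA and 12.5 uM BHQ-2-labelled ybbR peptide in pH 7.6 Hepes/MgCl2 buffer. Enzyme was pre-incubated with compound for 15 min at room temperature. Rate was taken from the 30-min fluorescence change (525/598 nm).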
Large screens that a line does not name were inactive. Calls come from the whole dose curve; as a rule, active = well fitted curve in the direction sought with a large enough effect; inconclusive = small, poorly fitted or top-dose-only effect, or another doubt; inactive = no such curve, though single readings can be large; an effect the other way counts as inactive or inconclusive.

CCc1ccc2nc(N(CCCN(C)C)C(=O)c3ccc(S(=O)(=O)N(C)C4CCCCC4)cc3)sc2c1	G9a inh inconclusive, JMJD2A Tudor inconclusive, BAZ2B block inconclusive, Sfp inh 45µM
Cc1noc(C)c1-c1ccc2ncnc(NCc3ccccc3Cl)c2c1	none (no result: G9a inh, PLK1 PBD inh, HP1b binding inh, BAZ2B block)
N#C/C(=C\c1ccco1)c1nc2ccccc2s1	G9a inh 8.9µM, BAZ2B block inconclusive
COc1ccc(Cc2nnc(NC(=O)C3CC(=O)N(c4ccc(OC)cc4)C3)s2)cc1 (stereo unspecified)	none
CC1CN(C(=O)COC(=O)CSc2ccc([N+](=O)[O-])cc2)CC(C)O1 (stereo unspecified)	G9a inh inconclusive, PLK1 PBD inh 16.8µM (no result: Sfp inh)
CN(C)c1ccc(/C=c2\sc3n(c2=O)CCCN=3)cc1	G9a inh 3.2µM
CC(C)CC1=NN(C(=O)c2ccncc2)C(O)(C(F)(F)F)C1 (stereo unspecified)	JMJD2A Tudor 39.8µM, PLK1 PBD inh 23.8µM
COc1cc(OC)nc(/N=C/NO)n1	none
CCOc1ccc(N=C2NC(=O)S/C2=C\c2ccc(OC)cc2)cc1	G9a inh inconclusive, JMJD2A Tudor 28µM, BAZ2B block inconclusive
S=C1CCSc2ccc(Cl)cc2N1	none
Cc1ccc(-c2nnn(CC(=O)N(Cc3ccccc3F)C(C(=O)NC3CCCC3)c3ccncc3)n2)o1 (stereo unspecified)	G9a inh 25µM, Sfp inh 28µM
Cc1ccc(OCC(=O)N(Cc2ccc(Cl)cc2)Cc2ccco2)cc1C	none (no result: PLK1 PBD inh, Sfp inh)
COC(=O)c1ccc(C(=O)OC)c(NC(=O)c2c(-c3ccccc3)c(-c3ccccc3)nn(C)c2=O)c1	G9a inh inconclusive (no result: PLK1 PBD inh, Sfp inh)
CC(C)N(C(=O)CSc1nc2ccccc2n1-c1ccccc1)C(C)C	Sfp inh 79µM
CCN(CC)c1ccc(NC(=O)CN2C(=O)c3cccnc3Sc3ccccc32)c(C)c1	G9a inh inconclusive (no result: PLK1 PBD inh, Sfp inh)
COc1ccc(NC(=O)c2noc3c2CSc2ccccc2-3)cc1Cl	none (no result: PLK1 PBD inh, Sfp inh)
Cc1cc(Oc2nc3ccccn3c(=O)c2/C=C(\C#N)c2nc3ccccc3s2)ccc1Cl	G9a inh 10µM (no result: PLK1 PBD inh, Sfp inh)
Oc1c(C(c2ccco2)N2CCN(C(c3ccccc3)c3ccccc3)CC2)sc2ncnn12 (stereo unspecified)	G9a inh 18µM, JMJD2A Tudor inconclusive, BAZ2B block inconclusive, Sfp inh 50µM
S=c1[nH]nc(CSc2nc3ccccc3s2)n1C1CCCCC1	G9a inh 10µM, JMJD2A Tudor inconclusive, BAZ2B block inconclusive
Cc1c(C)[n+](=O)c2c(n1[O-])C(Br)CCC2Br (stereo unspecified)	G9a inh 1µM, JMJD2A Tudor 79.4µM, BAZ2B block 79.4µM
Cn1c(=O)n(C)c2cc([N+](=O)[O-])c(N3CCN(S(=O)(=O)c4ccc5ccccc5c4)CC3)cc21	none
CC(C)c1ccc(/C=C2\SC(=S)N(CC(=O)NCCCN3CCOCC3)C2=O)cc1	G9a inh 79µM, JMJD2A Tudor inconclusive, HP1b binding inh inconclusive, BAZ2B block 32µM
COc1cc(/C=N/NC(=O)CC(=O)NC2CCCCC2)ccc1O	none
CCOc1ccc(N2CC(C(=O)Nc3nnc(Cc4ccc(OC)cc4)s3)CC2=O)cc1 (stereo unspecified)	G9a inh 10µM
CCOc1ccc(N=Nc2cc(C(C)C)ccc2O)cc1	G9a inh 20µM, JMJD2A Tudor 18µM, HP1b binding inh 14µM, BAZ2B block 5.6µM
O=C(NCC(=O)N1CCN(C(=O)c2ccco2)CC1)c1ccc(Br)cc1	PLK1 PBD inh 21.2µM (no result: G9a inh)
COc1ccc(Cc2nnc(N/N=C(\C)c3ccccc3)[nH]c2=O)cc1OC	BAZ2B block 35µM (no result: G9a inh)
O=C(O)CC[C@H](NC(=O)c1ccccc1C(=O)O)C(=O)O	none (no result: JMJD2A Tudor, PLK1 PBD inh, HP1b binding inh, BAZ2B block, Sfp inh)
Cc1ccc(NS(=O)(=O)c2ccccc2)c(C)c1	JMJD2A Tudor 50.1µM (no result: G9a inh, PLK1 PBD inh, BAZ2B block, Sfp inh)
Cc1ccc(N(CC(=O)NCCSc2ccccc2)S(=O)(=O)c2ccc(F)cc2)cc1	none (no result: PLK1 PBD inh, Sfp inh)
Cc1cc(=O)c(C(=O)O)cn1-c1ccc(C(C)C)cc1	G9a inh 44.7µM, BAZ2B block inconclusive
COc1cccc(NC(=S)NC(=O)/C=C/c2ccco2)c1	G9a inh 45µM, JMJD2A Tudor inconclusive, BAZ2B block 50µM
CCCCCCCCCCCCCCCC[N+](C)(C)Cc1ccccc1	Sfp inh 45µM (no result: JMJD2A Tudor, PLK1 PBD inh, HP1b binding inh, BAZ2B block)
O=c1cnc2cc([N+](=O)[O-])ccc2[nH]1	G9a inh inconclusive
Cc1ccc(NS(=O)(=O)c2ccc(Cl)nc2)c(C)c1	none (no result: Sfp inh)
CC1CCN(c2ccc3c(c2)S(=O)(=O)c2ccccc2C3=O)CC1	none (no result: G9a inh, BAZ2B block, Sfp inh)
CC(=O)OCC(=O)C1(O)CCC2C3CCC4=CC(=O)CCC4(C)C3(F)C(O)CC21C (stereo unspecified)	none (no result: G9a inh, BAZ2B block, Sfp inh)
[O-][n+]1c2c(c3c4non(O)c4ccc31)CCCC2	G9a inh inconclusive, JMJD2A Tudor inconclusive, BAZ2B block 40µM
O=C1c2ccccc2C(=O)N1CSc1nnc(Nc2ccccc2F)s1	G9a inh 10µM
Cc1ccc(-n2cc(C(=O)O)c(=O)cc2C)c(C)c1	G9a inh 50.1µM, BAZ2B block inconclusive
O=[N+]([O-])c1ccc(O)c(/C=N/n2c(-c3ccccc3)n[nH]c2=S)c1	JMJD2A Tudor 5.6µM, Sfp inh inconclusive
CC(=O)Nc1nc2ccccc2n1CCN(C)C	G9a inh 40µM, JMJD2A Tudor 40µM
Cc1ccc(S(=O)(=O)Nc2cc(S(=O)(=O)N3CCOCC3)ccc2NCC2CCCO2)cc1 (stereo unspecified)	G9a inh inconclusive (no result: Sfp inh)
